Data published in the supplement of paper PMC9694430.

Assays:
Test in all cases: thermal shift delta Tm vs DMSO control; higher = stronger stabilization (binding)
Settings in all cases: 12.5 µM; protein concentration 2 µM
LOC_OS02G45750-cb003 = test system: LOC_OS02G45750-cb003
Summary of the method: (§1)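 Rice kinase domain constructs, made in E. coli and purified, were placed in 96-well plates at 2 μM in 19.5 μl of 100 mM potassium phosphate pH 7.5, 150 mM NaCl, 10% glycerol and 5 × SYPRO Orange, with compound in DMSO. A temperature ramp from 25°C to 95°C at 0.05°C/s was used for differential scanning fluorimetry. The melting temperature shift is a triplicate mean compared with DMSO-only protein, derived from Boltzmann fits.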

LOC_OS02G54510-cb004 = test system: LOC_OS02G54510-cb004
Summary of the method: as §1

LOC_OS03G04050-cb001 = test system: LOC_OS03G04050-cb001
Summary of the method: as §1

LOC_OS03G12390-cb001 = test system: LOC_OS03G12390-cb001
Summary of the method: as §1

LOC_OS03G27990-cb004 = test system: LOC_OS03G27990-cb004
Summary of the method: as §1

LOC_OS03G50450-cb001 = test system: LOC_OS03G50450-cb001
Summary of the method: as §1

LOC_OS03G50810-cb003 = test system: LOC_OS03G50810-cb003
Summary of the method: as §1

LOC_OS04G35114-cb001 = test system: LOC_OS04G35114-cb001
Summary of the method: as §1

LOC_OS04G38480-cb003 = test system: T1, LOC_OS04G38480-cb003
T1 sequence (whole entry): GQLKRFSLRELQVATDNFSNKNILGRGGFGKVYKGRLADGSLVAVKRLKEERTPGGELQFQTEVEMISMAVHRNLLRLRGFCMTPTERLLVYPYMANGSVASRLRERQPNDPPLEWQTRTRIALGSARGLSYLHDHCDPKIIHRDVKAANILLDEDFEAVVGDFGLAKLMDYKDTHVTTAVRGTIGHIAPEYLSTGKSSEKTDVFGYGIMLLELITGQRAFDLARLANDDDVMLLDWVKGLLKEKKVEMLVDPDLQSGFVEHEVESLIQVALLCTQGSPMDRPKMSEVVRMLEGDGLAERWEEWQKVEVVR
Summary of the method: as §1

LOC_OS04G41100-cb001 = test system: T2, LOC_OS04G41100-cb001
T2 sequence (whole entry): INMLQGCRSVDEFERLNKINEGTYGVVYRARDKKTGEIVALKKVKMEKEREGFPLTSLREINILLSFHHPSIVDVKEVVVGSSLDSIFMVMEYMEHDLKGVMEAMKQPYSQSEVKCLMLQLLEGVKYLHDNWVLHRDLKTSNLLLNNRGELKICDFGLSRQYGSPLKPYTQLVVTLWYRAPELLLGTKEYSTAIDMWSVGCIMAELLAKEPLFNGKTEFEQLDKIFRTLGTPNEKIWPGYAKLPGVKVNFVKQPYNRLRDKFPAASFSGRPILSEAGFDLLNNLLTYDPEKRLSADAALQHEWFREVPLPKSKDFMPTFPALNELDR
Summary of the method: as §1

LOC_OS04G57630-cb004 = test system: LOC_OS04G57630-cb004
Summary of the method: as §1

LOC_OS05G07850-cb002 = test system: LOC_OS05G07850-cb002
Summary of the method: as §1

LOC_OS05G16824-cb004 = test system: LOC_OS05G16824-cb004
Summary of the method: as §1

LOC_OS05G28520-cb001 = test system: LOC_OS05G28520-cb001
Summary of the method: as §1

LOC_OS05G30820-cb001 = test system: LOC_OS05G30820-cb001
Summary of the method: as §1

LOC_OS05G43570-cb004 = test system: LOC_OS05G43570-cb004
Summary of the method: as §1

LOC_OS06G16330-cb003 = test system: LOC_OS06G16330-cb003
Summary of the method: as §1

LOC_OS06G22820-cb001 = test system: T3, LOC_OS06G22820-cb001
T3 sequence (whole entry): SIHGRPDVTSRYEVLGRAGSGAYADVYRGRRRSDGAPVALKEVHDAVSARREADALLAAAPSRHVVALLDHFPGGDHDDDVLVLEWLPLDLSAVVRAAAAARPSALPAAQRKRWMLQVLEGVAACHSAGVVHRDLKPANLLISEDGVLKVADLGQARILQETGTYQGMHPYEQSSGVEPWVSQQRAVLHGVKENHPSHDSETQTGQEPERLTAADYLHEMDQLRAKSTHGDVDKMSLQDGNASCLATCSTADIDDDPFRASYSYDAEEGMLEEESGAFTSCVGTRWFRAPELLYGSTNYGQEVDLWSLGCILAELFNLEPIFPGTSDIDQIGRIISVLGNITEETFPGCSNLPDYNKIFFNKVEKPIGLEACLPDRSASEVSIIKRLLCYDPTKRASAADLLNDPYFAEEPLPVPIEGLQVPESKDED
Summary of the method: as §1

LOC_OS07G06570-cb004 = test system: LOC_OS07G06570-cb004
Summary of the method: as §1

LOC_OS07G07230-cb001 = test system: LOC_OS07G07230-cb001
Summary of the method: as §1
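Further: purified Escherichia coli-expressed rice kinase domain construct.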

LOC_OS06G16330-cb003, sequence (as listed by the source): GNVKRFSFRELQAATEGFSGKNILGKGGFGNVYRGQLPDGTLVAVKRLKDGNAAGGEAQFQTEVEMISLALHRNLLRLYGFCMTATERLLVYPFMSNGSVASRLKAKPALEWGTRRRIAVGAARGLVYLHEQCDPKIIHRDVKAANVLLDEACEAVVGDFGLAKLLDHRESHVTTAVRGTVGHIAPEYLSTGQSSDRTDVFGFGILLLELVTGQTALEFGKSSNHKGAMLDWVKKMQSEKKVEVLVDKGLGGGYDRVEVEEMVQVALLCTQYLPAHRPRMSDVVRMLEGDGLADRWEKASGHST

SMILES	thermal shift delta Tm (LOC_OS02G45750-cb003)	thermal shift delta Tm (LOC_OS02G54510-cb004)	thermal shift delta Tm (LOC_OS03G04050-cb001)	thermal shift delta Tm (LOC_OS03G12390-cb001)	thermal shift delta Tm (LOC_OS03G27990-cb004)	thermal shift delta Tm (LOC_OS03G50450-cb001)	thermal shift delta Tm (LOC_OS03G50810-cb003)	thermal shift delta Tm (LOC_OS04G35114-cb001)	thermal shift delta Tm (LOC_OS04G38480-cb003)	thermal shift delta Tm (LOC_OS04G41100-cb001)	thermal shift delta Tm (LOC_OS04G57630-cb004)	thermal shift delta Tm (LOC_OS05G07850-cb002)	thermal shift delta Tm (LOC_OS05G16824-cb004)	thermal shift delta Tm (LOC_OS05G28520-cb001)	thermal shift delta Tm (LOC_OS05G30820-cb001)	thermal shift delta Tm (LOC_OS05G43570-cb004)	thermal shift delta Tm (LOC_OS06G16330-cb003)	thermal shift delta Tm (LOC_OS06G22820-cb001)	thermal shift delta Tm (LOC_OS07G06570-cb004)	thermal shift delta Tm (LOC_OS07G07230-cb001)
COC1(c2sc3c(N4CCOCC4)nc(-c4cnc(N)nc4)nc3c2C)COC1	1.67 °C	3.13 °C	-0.01 °C	0.74 °C	0.96 °C	4.14 °C	0.91 °C	2.13 °C	1.11 °C	0.5 °C	0.27 °C	5.18 °C	1.1 °C	0.27 °C	0.59 °C	1.45 °C	3.12 °C	0.17 °C	0.85 °C	0.65 °C
O=C(O)c1cc(O)c2c(c1)[C@@H]([C@H]1c3cc(C(=O)O)cc(O)c3C(=O)c3c(O[C@@H]4O[C@H](CO)[C@@H](O)[C@H](O)[C@H]4O)cccc31)c1cccc(O[C@@H]3O[C@H](CO)[C@@H](O)[C@H](O)[C@H]3O)c1C2=O [Sennoside B]	0.1 °C	-0.47 °C	1.23 °C	0.74 °C	0.89 °C	0.17 °C	1.04 °C	0.32 °C	3.9 °C	0.24 °C	-0.43 °C	-1.7 °C		2.58 °C	0.73 °C	1.55 °C	-0.98 °C	1.61 °C	4.56 °C	-0.03 °C
Cc1cc(Nc2nc(N[C@@H](C)c3ccc(F)cc3)c(C#N)cc2F)n[nH]1	4.55 °C	2.52 °C	0.11 °C	4.41 °C	0.57 °C	1.39 °C	4.44 °C	1.88 °C	2.31 °C	1.28 °C	0.47 °C	11.9 °C	8.62 °C	-0.1 °C	1.2 °C	0.67 °C	8.11 °C	-0.41 °C	0.19 °C	0.12 °C
Oc1c(F)cc(-c2cnccc2-c2ccc(N3CCOCC3)cc2)cc1F	0.77 °C	0.07 °C	0.28 °C	-0.05 °C	0.11 °C	0.25 °C	0.2 °C	1.09 °C	0.6 °C	0.44 °C	0.16 °C	3.05 °C	-0.48 °C	0.43 °C	0.5 °C	0.44 °C	0.26 °C	0.6 °C	0.96 °C	0.44 °C
CC(C)(C)c1ccc(S(=O)(=O)/C=C/C#N)cc1	-0.34 °C	1.26 °C	0.18 °C	-0.99 °C	-0.83 °C	0.05 °C	-1.59 °C	-1.78 °C	1.74 °C	-0.39 °C	0.92 °C	0.97 °C		-0.58 °C	-0.04 °C	0.04 °C	0.83 °C	-0.39 °C	0.39 °C	-0.18 °C
Cc1cc(Nc2cc(N)ncn2)c(=O)n2c1C(=O)NC21CCCCC1	0.8 °C	0.09 °C	0.28 °C	0.13 °C	0.19 °C	0.47 °C	0.4 °C	0.45 °C	0.09 °C	0.53 °C	0.21 °C	5.64 °C	1.99 °C	-0.15 °C	0.03 °C	0.05 °C	0.4 °C	0.25 °C	0.6 °C	0.71 °C
